Screening results deposited in PubChem by National Center for Advancing Translational Sciences (NCATS).
An excerpt weighted towards active compounds, which were near 19% of everything screened.
AMA1-RON2 inh: qHTS for Inhibitors of AMA1-RON; Towards Development of Antimalarial Drug Lead: Primary Screen | Plasmodium falciparum AMA1 (3D7) - RON2 peptide interaction | AlphaScreen AMA1-biotinylated RON2 peptide binding | Potency, µM (titrated, usually from 58.2 µM), for inactives: at the highest dose activity change, negative = inhibition, hits mostly inhibitors | hit rate 0.2% among 360,000 | AID 720542, 2013;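 further: potency means the concentration at half of the fitted maximal effect; 0% = vehicle wells and -100% = peptide control; nearly all actives have a fitted effect of over 45% in size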
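AMA1 (3D7) with his tag at 25 nM final met compounds first, then biotinylated RON2 peptide at 25 nM; detection used donor plus acceptor beads, 10 µg/mL apiece, read by AlphaScreen after 30 min at room temperature.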
Shiga inhibitor: A qHTS for Small Molecule Inhibitors of Shiga Toxin | Vero cells, Shiga toxin protein synthesis inhibition reporter | inhibition, % at 38.7 µM | hit rate 9.2% among 290,000; in the data active means inhibition mostly above about 28%, no sharp cut-off; inactive means mostly below about 43%; further: 0% is about no effect
CHX counter: Cycloheximide Counterscreen for Small Molecule Inhibitors of Shiga Toxin; cell reporter, cycloheximide protein synthesis inhibition counterscreen; max response, %; hit rate 12% among 300,000; in the data active means max response mostly above about 13%, no sharp cut-off; inactive means mostly below about 14%; further: read at 38.3 µM for the half of the compounds with a filed dose; 0% is about no effect
Pf growth 96h: Primary qHTS for delayed death inhibitors of the malarial parasite plastid, 96 hour incubation. hit rate 6.9% among 320,000. Potency, µM (titrated, usually from 28.7 µM), for the others: at the highest dose activity change, negative = inhibition, actives largely listed as inhibitors. P. falciparum luciferase reporter growth, 96 h; further: potency means the concentration at half of the fitted maximal effect; on the % scale 0 is the no-effect control and ±100 the full control effect
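Infected RBCs, 2% Hct / 0.05% parasitemia final; luciferase-reporter P. falciparum; cpd 96 h, 37 C, 5% CO2; luciferase detection reagent; luminescence.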
SARS PLP yeast: qHTS of Yeast-based Assay for SARS-CoV PLP; S. cerevisiae expressing SARS-CoV PLpro, growth rescue; AID 485353, 2010; hit rate 0.19% among 330,000; Potency, µM (doses to about 32.9 µM), without a hit: at the top dose activity, positive = growth rescue, usual class: activators; calls by dose curve; further: potency means the concentration at half of the fitted maximal effect; 0% is about no effect; nearly all actives have a fitted effect of over 55% in size
Pf growth 48h: Primary qHTS for delayed death inhibitors of the malarial parasite plastid, 48 hour incubation; P. falciparum luciferase growth in erythrocytes, 48 h; Potency, µM (top dose mostly 28.7 µM), without a hit: top-dose activity change, negative = inhibition, most hits filed as inhibitors; hit rate 5.9% among 310,000; AID 504832, 2011; further: potency means the concentration at half of the fitted maximal effect; on the % scale 0 is the no-effect control and ±100 the full control effect
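Growth was read as firefly luciferase luminescence after a 48 h, 37 C, 5% CO2 exposure of compounds to reporter-bearing P. falciparum cultures (0.1% parasitemia, 2% hematocrit final) in Albumax-supplemented RPMI 1640.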
* hit, by the source's call; ? = inconclusive; · = no result given; [ ] = remark or other dose. Unless noted, the call rests on the fitted dose curve; in most records, active means well fitted curve in the direction sought with a large enough effect; inconclusive means small, poorly fitted or top-dose-only effect, or another doubt; inactive means no such curve, though single readings can be large; an effect the other way counts as inactive or inconclusive.

SMILES | AMA1-RON2 inh | Shiga inhibitor | CHX counter | Pf growth 96h | SARS PLP yeast | Pf growth 48h
CCC(c1nnnn1Cc1ccc2c(c1)OCO2)N1CCN(c2ccccc2)CC1 (configuration not stated) | ? | -9.4 | 1.7 | 20.7% | -6.9% | 11.7µM*
CCOC(=O)c1c(C)[nH]c(C(=O)CSc2nccc(C)n2)c1C | 6.5% | 87.3* | 37.1* | 70.2% | 1.3% | 84.6%
Cn1ncc(Cl)c1C(=O)N1CCc2ccccc21 | -9.7% | -3.8 | -2.0 | · | 3.8% | 16.5%
O=c1c2ccccc2nnn1CSc1nc2ccccc2c(=O)n1Cc1ccco1 | 5.8% | -4.7 | -1.6 | 24.1% | ? | 1.4%
COc1ccc(Cc2nnc(NC(=O)Nc3ccc(F)cc3)s2)cc1OC | 21.5% | 3.7 | -0.7 | 6.3% | 1.5% | 3.3%[0.00184 µM]
CC1=C(C(=O)OCc2ccccc2)C(c2ccccc2-c2ccccc2)NC(=O)N1CCCCCC(=O)O (configuration not stated) | -4.3% | -21.5 | -4.0 | 11.7µM* | -14.5% | ?
COc1ccc(S(=O)(=O)NCc2cc(-c3ccccc3Cl)no2)cc1 | 14.8% | -11.7 | -4.9 | -13.4% | -3.0% | 10.4µM*
OC[C@@H]1CN(Cc2cccs2)C[C@H](n2cnc3c(NC4CCC4)ncnc32)O1 | -2.7% | · | · | · | · | ·
O=Cc1cccn1-c1c(C(=O)O)cnn1-c1ccccc1 | 1.3% | -16.9 | 6.7 | 10.4µM* | -2.0% | 15.7%
O=C(c1cc(COc2ccc(F)cc2F)on1)N1CCN(C(=O)c2ccco2)CC1 | 6.7% | -5.2 | 8.3 | -21.7% | 1.0% | 2.7%
Cc1occc1-c1nnc(SCC(=O)Nc2ccccn2)o1 | 22.8% | 38.0* | 17.1* | -20.3% | 6.2% | 237.7%
CC(=O)Nc1c(C(=O)c2ccc(F)cc2)oc2ccccc12 | 8.4% | -11.1 | -4.8 | -8.9% | 3.5% | 13.7%
COc1ccc(N2CCN(C(=O)CSc3nnc(C4CC4)n3C3CC3)CC2)cc1 | 0.9% | · | · | · | · | ·
CC(=O)Nc1cc(-c2ccccc2CN(C)C)cn2c(-c3ccc(F)c(Cl)c3)cnc12 | -8.3% | · | · | · | · | ·
O=c1ccc(-c2ccccc2)nn1Cc1ccccc1 | -2.6% | · | · | · | · | ·
CCN(C(=O)COC(=O)/C=C/c1cccc([N+](=O)[O-])c1)c1ccccc1 | -2.7% | 23.4 | 14.0 | ? | -0.3% | 15.5%
CC(C)(C)NC(=O)C(c1c[nH]c2ccccc12)N(C(=O)Cn1nnc(-c2ccc(Cl)cc2)n1)c1ccccc1F (configuration not stated) | -3.6% | 4.0 | 2.6 | 29.6% | 10.7% | ?
CC(C)(C)c1csc(NC(=O)CCc2ccccc2)n1 | 14.6% | · | 24.6* | ? | -8.4% | -20.5%
COc1ccc(NC(=O)C2C3CCC(O3)C2C(=O)O)c(OC)c1 (configuration not stated) | -5.4% | 37.4 | 29.2* | ? | -0.6% | -3.0%
Cc1ccc(C)c(OCc2cc(C(=O)N(C)Cc3ccccn3)no2)c1 | 87.1% | 48.7* | 28.7* | ? | -4.8% | 14.8%
Cc1cccc(C(=O)Nc2ccc(O)cc2)c1 | 2.8% | 37.3 | 30.1* | -7.1% | ? | 69.4%
CCCC(=O)N1CCCC1(C)C(=O)Nc1ccc2cn[nH]c2c1 (configuration not stated) | 18.5% | · | · | · | · | ·
COCC(C)n1c(C)cc(C(=O)COC(=O)c2ccc3c(c2)NC(=O)CS3)c1C (configuration not stated) | 14.9% | 26.9 | 15.0 | 7.38µM* | -6.4% | 10.4µM*
COc1ccc(S(=O)(=O)N2CCc3cc(OC)c(OC)cc3C2)cc1 | 10.7% | -6.5 | -0.4 | -5.9% | -0.6% | 0.828µM*
CC(C)COC(=O)N1C(COCc2ccccc2)CCC=CS1(=O)=O (configuration not stated) | · | 22.1 | 14.4 | · | · | ·
SMILES | AMA1-RON2 inh | Shiga inhibitor | CHX counter | Pf growth 96h | SARS PLP yeast | Pf growth 48h
COc1ccc(NC(=O)/C(=C\c2ccc(OC)c(OC)c2)NC(=O)c2ccco2)cc1 | -10.7% | -18.4 | 1.7 | 50.2% | -0.3% | ?
Cc1nc(C)c(-c2csc(Nc3ccc(O)c(C(=O)O)c3)n2)s1 | -5.6% | 9.0 | -0.9 | ? | -2.5% | -5.7%
CCc1ccc(NC(=O)CSc2ccc(-c3ccco3)nn2)cc1 | -2.5% | 23.6 | 17.5* | 32.2% | -2.3% | 1.9%
COc1ccc(NC(=O)c2cccn(CC=C(C)C)c2=O)cc1 | 55.5% | 57.6* | 40.4* | 39.5% | -0.9% | 169.2%
Oc1ccccc1CNCC12CC3CC(CC(C3)C1)C2 | 13.2% | -7.6 | 2.1 | 0.0828µM* | 13.5% | 0.104µM*
C/C(Cn1nnc([N+](=O)[O-])n1)=N\NC(=O)c1ccccc1 | 36.9% | 54.1* | 24.2* | 14.7µM* | 8.7% | ?
Cc1ccc(O)c(NC(=O)c2cc(-c3ccccc3Cl)on2)c1 | 2.9% | 78.1* | 34.3* | ? | -1.8% | ?
Cc1ccc(S(=O)(=O)N(Cc2ccccc2)c2ccccc2C(=O)NCc2cccnc2)cc1 | 18.2% | -14.0 | -0.5 | 19.8% | -0.7% | 5.22µM*
COc1ccc(-c2ccc(CN3C(C)C(=O)N(Cc4cn(CCC5OCCO5)nn4)CCS3(=O)=O)cc2)cc1OC (configuration not stated) | 5.6% | · | · | · | · | ·
O=C(c1cc([N+](=O)[O-])cc([N+](=O)[O-])c1)N(Cc1nnc(-c2ccccc2Cl)o1)C1CC1 | -12.0% | 6.0 | 8.7 | 11.7µM* | -1.7% | ?
O=c1c2c3c(sc2nc2n1CCCCC2)CCC3 | 0.7% | 69.5 | 26.6 | 17.9% | 0.0% | 10.0%
Cc1ccc(NC(=O)COC(=O)C2CC2)cc1Cl | 20.3% | · | · | 32.6% | 1.2% | 14.5%
O=C(COc1ccccc1F)Nc1ccc2c(c1)CCC2 | 29.4% | · | · | · | -1.8% | ·
CCCOC1CCCN(C(=O)c2ccc3oc(C(C)C)nc3c2)C1 (configuration not stated) | -6.5% | 94.0* | 38.4* | 33.6% | -3.5% | 8.0%
CC(Oc1ccc(Br)cc1)C(=O)N1CCc2ccccc21 (configuration not stated) | 35.7% | 44.9 | 7.3 | 22.0% | 3.1% | 1.47µM*
O=C(NCc1ccccc1Cl)C1CCCN1C(=O)Nc1ccccc1 (configuration not stated) | -3.6% | -7.5 | -1.7 | -17.5% | 1.5% | -13.5%
